Screens from PubChem.
BJeLR viability: kills HRASV12-expressing BJeLR cells; BJeLR (HRASV12) viability, CellTiter-Glo ATP luminescence, 48 h; inhibition, % (concentration not given with the values); 300,000 tested, 0.17% active; AID 1554; in the data active = inhibition above about 50%
MazEF act: increases E. coli MazEF RNase cleavage of RNA. FAM/BHQ RNA-DNA oligo cleavage fluorescence, 5 h. 350,000 tested, 0.32% active. P0AE70. activation, % at 20 µM; in the data active = activation above about 50%
Target sequence (P0AE70 whole entry, looked up): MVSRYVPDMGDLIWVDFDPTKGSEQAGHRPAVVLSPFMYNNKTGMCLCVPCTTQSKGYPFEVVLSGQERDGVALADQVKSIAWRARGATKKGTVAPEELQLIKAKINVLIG
PrPC surface inh: cell surface PrPC inhibition, primary TR-FRET screen. P04156. TR-FRET read-out. inhibition, % at 13.8 µM. 370,000 tested, 0.43% active. AID 720596; in the data active = inhibition above about 24%; also: 0% = median of the test wells and 100% = reference compound wells
DUSP3 inh: inhibitors of human VHR1 phosphatase (DUSP3); recombinant VHR phosphatase, pNPP absorbance; inhibition, % at 13.3 µM; 290,000 tested, 0.52% active; AID 1654; in the data active = inhibition above about 50%
Target sequence (P51452 whole entry, looked up): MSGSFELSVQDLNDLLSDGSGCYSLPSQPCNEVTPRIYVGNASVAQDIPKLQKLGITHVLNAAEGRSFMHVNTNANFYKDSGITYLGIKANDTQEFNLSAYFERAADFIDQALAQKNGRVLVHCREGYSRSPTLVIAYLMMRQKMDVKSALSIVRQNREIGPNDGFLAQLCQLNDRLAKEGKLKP
PrP UTR inh: inhibition of PrP 5' UTR reporter expression; inhibition, % (concentration not given with the values); cell-based PrP 5' UTR mRNA reporter, plate reader; 340,000 tested, 0.35% active; in the data active = inhibition above about 52%; also: 0 = median of the neutral control wells
PfHsp40 rescue: compounds rescuing yeast from Plasmodium falciparum HSP40 toxicity. S. cerevisiae expressing PfHsp40, growth rescue, ATP luminescence. growth rescue, % at 12.5 µM. 340,000 tested, 0.68% active. AID 504582; in the data active = growth rescue above about 28%, passing the limit was not always enough;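 also: yeast W303a lacking pdr1 and pdr3 grown in galactose medium; growth measured after three days at 30 °C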
* = called active by the depositor; x = not tested or not shown. Compounds with a hit are over-represented: about 2.1% of the library has one in this group of screens.

SMILES	BJeLR viability	MazEF act	PrPC surface inh	DUSP3 inh	PrP UTR inh	PfHsp40 rescue
Cn1c(=O)c2sccc2n2c(CCCC(=O)NCc3ccc(F)cc3)nnc12	-16	6	-3	60*	-20	0
Cc1cccc2c(=O)c(C(=O)NCCCN3CCOCC3)c[nH]c12	0	8	4	53*	-3	-2
Cc1ccc(OCC(=O)Nc2ccc(Cl)cc2)c(-n2nc3ccccc3n2)c1	5	69*	-1	27	-18	-1
O=C(NCc1cccnc1)c1ccc(NC(=O)c2cccc([N+](=O)[O-])c2)cc1	79*	2	-24	10	-24	-2
O=C(OCC(=O)N1CCc2ccccc2C1)c1ccc(F)cc1Cl	x	0	-4	x	-33	1
CSc1ncc(Cl)c(C(=O)Nc2sc3c(c2C(=O)NCc2ccco2)CCCC3)n1	x	x	-1	4	x	x
CCOC(=O)N1CCN(S(=O)(=O)c2ccc(C(=O)N(CCN(C)C)c3nc4ccc(Cl)cc4s3)cc2)CC1	-4	9	-2	18	-4	0
COc1cc(OC)c(OC)cc1/C=C(\C#N)C(=O)NCc1cccs1	7	84*	7	11	-6	0
O=c1[nH]c(-c2ccc(O)cc2)nc2scc(-c3cccs3)c12	5	12	4	23	-35	4
COc1ccc(CCNc2cc(C)[nH]c(=O)c2)cc1OC	16	2	0	60*	-21	2
CSc1cccc(NC(=O)C2CCCN(S(C)(=O)=O)C2)c1 (stereo not drawn)	x	4	12	x	x	x
CCC(=O)c1ccc(N2CCN(C(=O)c3ccccc3)CC2)c(F)c1	-5	-8	3	15	4	-1
Cc1nc2sc(C(=O)NCc3ccc4c(c3)OCO4)c(N)c2c(C)c1Cl	x	x	-1	x	x	x
O=C(c1cc(-c2ccccc2)n[nH]1)N1CCN(S(=O)(=O)c2ccccc2)CC1	-11	5	10	-10	-32	30*
O=C(Nc1sc2c(c1C(=O)O)CCCCC2)c1ccccc1	7	21	1	-12	-72	8
CSc1ccccc1NC(=O)C1C2CCC(C2)C1C(=O)O (stereo not drawn)	6	1	-3	52*	-7	0
CCn1c(=O)n(CC)c2cc(N3CCCC3)c(NC(=O)c3ccccc3)cc21	-4	1	7	32	-5	0
CN(C)c1ccc(NC(=O)c2ccc(N3CCOCC3)nc2)cc1	-11	-9	5	52*	-45	0
C=CS(=O)(=O)c1sc(Cl)c(N2CCOCC2)c1[N+](=O)[O-]	-2	-36	-3	8	10	482*
COc1c(C)cccc1C(=O)NCCCNC(=O)c1ccc(C)nc1	4	6	0	3	8	-2
COc1ccccc1Nc1ccc([N+](=O)[O-])cc1N	-15	-1	-36	53*	-38	-2
CCN1C(=O)C(CC(=O)Nc2ccccc2Cl)N(NC(=O)c2cccc(F)c2)C1=S (stereo not drawn)	-3	7	-4	-11	-11	122*
COc1ccc(CCNC(=O)COC(=O)C2=NNC(=O)CC2)cc1	x	-2	1	x	x	x
CC(C)OC(=O)CC(=O)CSc1nc2c(c(-c3cccs3)c1C#N)CCC2	5	-8	-1	8	-28	2
NC(=O)NC(CC(=O)NCCc1ccccn1)c1ccccc1Cl (stereo not drawn)	3	-1	-4	53*	-14	-1
SMILES	BJeLR viability	MazEF act	PrPC surface inh	DUSP3 inh	PrP UTR inh	PfHsp40 rescue
O=c1c(Cl)c(Cl)cnn1Cc1nnc(-c2ccc(Cl)cc2)o1	4	-8	-6	4	-45	236*
Cc1cc2ccccc2n1CCNC(=O)C(C)C	4	-20	5	-17	31	0
O=C(CSc1ccccc1)NC1CCCCN(Cc2cccc(Cl)c2)C1=O (stereo not drawn)	x	x	4	x	x	x
Cc1ccc(SC[C@H](C)CN2CCC(NC(=O)OCc3ccccc3)CCC2=O)cc1 (stereo partly drawn)	x	x	-6	x	x	x
C=CCCC(=O)N1CCCC(C(=O)c2cccc(OC)c2)C1 (stereo not drawn)	2	2	0	57*	-25	-1
Cc1cccc2sc(NNC(=O)c3ccc(S(=O)(=O)N4CCCC(C)C4)cc3)nc12 (stereo not drawn)	11	12	2	-4	9	356*
CC1(C)CC(NS(=O)(=O)c2ccc(Cl)cc2)CC(C)(C)N1	1	2	-2	54*	-8	-1
